# Results from article PMC12864922, “TDP-43 directly inhibits mRNA accumulation in neurites through modulation of mRNA stability”.
# Over roughly 9,900 sequences, “r (bound/input frequency ratio)” has its median near 0.7; the highest 2% begin near 6.5. What follows is part of a selection rich in the highest values, with near analogues and random picks from the rest.
# B1: ENSMUSG00000028439.291|Fam219a|94:98 (ssRNA)
# RNA: GGGAGUUCUACAGUCCGACGAUCGCUUCGAUAUCCGCAUGCUAGUGUCUCUCCUUCAGGCGCCCCACAUGCCAGCAUUUCCACCCUCUGGAUUCUCCUCACAUGUCACUCUCCAGGUGCCGGGGCCUAGAGUGGGCCACACAGAAGGAGGAGUGGGGCUGUUGGCUUAGGAAGGGAAGCGCCUCUCUGUACACCACAACCAGGAGCUGCCCACUCCCCACACCUCCAGCCCAGCUUACCUCCCCCUAGUACAGAGAUCCUAAUUAGAUAAGAAAAUGCCAAGGGAGGCAAGCCAGAGAAAGCACUCUUGCGGUCGCACUAGUGUGGAAUUCUCGGGUGUCAAGG
# B2: ENSMUSG00000090935.679|Synj2bp (ssRNA)
# RNA: GGGAGUUCUACAGUCCGACGAUCGCUUCGAUAUCCGCAUGCUAUGAACCUUGAGAUUCACCACUGUCAGGAGCUCUCUCUCUCUGCUUAGAAUCAUCCAGACAGCGGGCUGGUCAGCCCACAUUAAAUAAGAACAUGUGGGACUAGAAUUCAGUCAACAAUGACAUGUUUCAUCAGGUGGUUAAAAUGUACAGAUUCUGUUGGAAAUGUUCCAUGGUAUUUCAAUAGCCAGAAUGAAGAACUGGGCUAAGUCCAGAGCUCUGCUCUCUGAGCAUCUGCCCCAGAUACAGAGGCAGAGUAUGAACUCUUGCGGUCGCACUAGUGUGGAAUUCUCGGGUGUCAAGG
# B3: ENSMUSG00000043670.52|Diras1|235:240 (ssRNA)
# RNA: GGGAGUUCUACAGUCCGACGAUCGCUUCGAUAUCCGCAUGCUACACCAGCCUACAGUAAGGUUGGGCUCCAUCCCUGCCUCUUCACACCUCCAUAGCUUCAUCCUUUGCAGACCUCUCCCUCUAUAUCUCUUUGCUCCCCCACCCCCAUUCUAUCUGCACCCCACAACCACACACUGGAGGUUUGAUCCCUGUGGAUCUGAAAACAGGGACCUGGCUAAGGAACUGCUCAUCCCAGUCAGGCCCAGAGAGGUUACCUUGCCUCUCCAUCUCUGUCCCACACACCCCAGCCAUGCCCACUGUCCCUCUUGCGGUCGCACUAGUGUGGAAUUCUCGGGUGUCAAGG
# B4: ENSMUSG00000029028.191|Lrrc47 (ssRNA)
# RNA: GGGAGUUCUACAGUCCGACGAUCGCUUCGAUAUCCGCAUGCUACCCAUCUCUGUGCAUCCUGACUGCGCACAUCCCAUCUCCGCAUGUGUACGCAUCUGUACCAGCACACAGCUGCCAUCCCUCGAGCCACAGUGCCUGGUCCUAAGGACCCAGCAGCUGCACAGAGGACUUGGUGGCCCCGUGCCUUGCCAUCUGGCUGAGAAGAGAACCAGACCCUCAGCCUUCCCCCUCGACACCUUCUCGUUGGUGACCUCUGACCUUAAAGGACCAUUUCUACCUUCUGUAAAAGAACACCUGUUUGGCUCUUGCGGUCGCACUAGUGUGGAAUUCUCGGGUGUCAAGG
# B5: ENSMUSG00000061578.1057|Ksr2 (ssRNA)
# RNA: GGGAGUUCUACAGUCCGACGAUCGCUUCGAUAUCCGCAUGCUAUGUGAAAGUCUGAUGACUCAAAUCAAAGUUUGGUUUUUCUUUUCUACUACUCUGAAGGAAAAUCUCAGCUUGGCUAUUUCUUCAUGUUUUAAAAAUGUCUUGACUUCUCUCAGCAACCAACUUCAGGUGCCAGGAUAUGAGAUGCUAAGGUUCAGGGGUGGUGGAGGUGAUUCUAUCCAGUGGCCAGCAAUACCCAAAAGCAGCCAACCAUGAAAAUAGAGGUUUGUAAUGUACAGAAGGCUGGGGGAGCUUUCAGGGGUCUCUUGCGGUCGCACUAGUGUGGAAUUCUCGGGUGUCAAGG
# B6: ENSMUSG00000043670.174|Diras1 (ssRNA)
# RNA: GGGAGUUCUACAGUCCGACGAUCGCUUCGAUAUCCGCAUGCUACAGCAAAGUCCCUGUGUGCGGUGAUAGGACUAGUGGCUGCUGCCCUAGGGCUCUGACAGAAUCUGAGCCUCUUUGCUGGUCAUGUGUACUCUGGAGACUGUCCCCCAUGUCUGCCCUGAGUUACGGAGCCCCUGUGGUAUCUGCGAGACUGUCCAGGAGACUUGAGUGGCUCCUGGGCCUGUGUCCCACCCAGAUGAGGGUGACUUAGAAUUCUGUGUUUAUGUGCCUGUGUGUGUGGAUGGGUGUGUGUCUGUCUUGGGCUCUUGCGGUCGCACUAGUGUGGAAUUCUCGGGUGUCAAGG
# B7: ENSMUSG00000029636.81|Wasf3|153:157 (ssRNA)
# RNA: GGGAGUUCUACAGUCCGACGAUCGCUUCGAUAUCCGCAUGCUAUGAUGUCUUCCAACCAGUGGGUGAUACGUUUUCCUGUUUCUUCCCUUUGCAAAUUGAAUUCCAGGUAGAUAUGGUUGUAGAGGGGAAAGUUUAACAAAUCAGAAUGAAAUGUUUGUCUGUUUGCACACUGGGCCUGGUGGCCUCCAAGGAAAACACAACGAUCGUUUGCUUUCUCUAUCUUGGCGCUUGCAACCGAGAGCGGCCAUUUUUAUGAGGGGAGCCCUGUGGGUACUCAUGUGGAAAGUGCCCACUGACUUUGGCUCUUGCGGUCGCACUAGUGUGGAAUUCUCGGGUGUCAAGG
# B8: ENSMUSG00000029028.64|Lrrc47 (ssRNA)
# RNA: GGGAGUUCUACAGUCCGACGAUCGCUUCGAUAUCCGCAUGCUAUGGGUAUGCUGUAGAUGUCUGUGUAGGUGUGGAUAUGCUGUAGGUAUCUGGGUGUGCUGUAGGUGUCUGUGUGGGUGUGGGUGUGCUGUGGGUGUCUGUGUGGGUGUGCUGUAGGUGUCUGUAGGUGUGGGUAUGCUGCAGGUGUGGGUGUGCUGUAGAUCUCUAUAGGUGUGGGUGUGCUGUAGGGGUCUGUGUGGGUAUAGGUGUGGGUGUGCUGUAGAUUCUGUGUAACUGGUUCUUUGCUGUUUCUCUGGGUGUUUCUCUUGCGGUCGCACUAGUGUGGAAUUCUCGGGUGUCAAGG
# B9: ENSMUSG00000058297.508|Spock2 (ssRNA)
# RNA: GGGAGUUCUACAGUCCGACGAUCGCUUCGAUAUCCGCAUGCUAUAGCCUGGGAGUUCUGGCAGGAGGCAAAGUUGGUGAGAGUCCUGGGACAUCUUACCCCCAGUGUUCCACAGGAGUCGUGACCACGUGUGAUGGGUGGGCACAGGUCUGCCUUGCUCCAGCCCCCUCCCUUGGUUUCUGUUGGUACCCAUUUGGCUUUUAUCUGCUUUCUGCUUCACCACUAAGUGCGUAGGUGGGGUCUUUUGAUAUCGGCUCCCCAAAGCCCAAGCCCACAGCCCUAGGAGAGAACCAGGGGCCCAUCUCUCUUGCGGUCGCACUAGUGUGGAAUUCUCGGGUGUCAAGG
# B10: ENSMUSG00000031028.667|Tub|229:233 (ssRNA)
# RNA: GGGAGUUCUACAGUCCGACGAUCGCUUCGAUAUCCGCAUGCUAAGGACAGGCAAAAUUUCUCUAGCUGAGAGCACACUUAGCCAGUUUUCACGCCUAGAACAUAUAUGUCGAUUUGCACAUGAUUGUCUUUUCCUAUUUUGGAGUGGUCAGACAUUUUAUUUUUGUUCAAAAUUAUCUGGAGUUUUAGACAAACUUGCAAAACUGUGCUUUUAUUAAGUGACUUUUUGAAUAAACUUUUUGGUAUUCUGAAGCAAAUGUAUUUAUUUAUUGCAUACUGCAAUGACAAACUUGGUAUUUUCCCACUCUUGCGGUCGCACUAGUGUGGAAUUCUCGGGUGUCAAGG
# B11: ENSMUSG00000058297.445|Spock2|189:193 (ssRNA)
# RNA: GGGAGUUCUACAGUCCGACGAUCGCUUCGAUAUCCGCAUGCUAUGGUGGGGCUGAAGGUUCCCAAGUAGCUUCUAGUUAAGCAAGCUUCGUGUUUCCUCAGGAGCAAGGUCACACAGGUCAGAUUAUUGUCGGUCCUGCGGGCCUCAUCCUUGAAUAAGCUGCCUGCCCAGUUCCUCCAUCCGUGUUCCUGCCUGCUCCCGUUCCCUUGUUGCGGGCAGGAGAGGUAGGGCACACAUGGAAAGAGUUCAACCAAAUUACGGCAGCACCACAUCUUGCCGAGCCCUGGAGCUGCCCUACUAAGACUCUUGCGGUCGCACUAGUGUGGAAUUCUCGGGUGUCAAGG
# B12: ENSMUSG00000028439.22|Fam219a|136:142 (ssRNA)
# RNA: GGGAGUUCUACAGUCCGACGAUCGCUUCGAUAUCCGCAUGCUACGCUGACCUGGGCCCGGUGGGAUGCAGCAGGAGAGACCCCUACCCUGCUGGUCCACUGGUCCCCAGCCCCGCGCCUCUUAGAGCCGCCAACCUCGUAACAGUCAUUGCUUCCUCCUAUGGUAGGACGUGUACCUCACACACAUCAAGGAGCCGGAGAAACCAAAACCGGGUCUGUCUCCAGCCCCGGGGCUGAGGAGGGGUGGGCACUGUUUGUUCGGUUACUUGGGGGGAACCACACCCAAGCACCCUGCCACCUCUCCCUCUUGCGGUCGCACUAGUGUGGAAUUCUCGGGUGUCAAGG
# B13: ENSMUSG00000061578.153|Ksr2|12:16;34:49;85:89 (ssRNA)
# RNA: GGGAGUUCUACAGUCCGACGAUCGCUUCGAUAUCCGCAUGCUAGACGGUCCUGGCAUACCAUGAUGGGUUACAUGGCACACACACACACACAAACUGUUUACAAUGGUCUCCCUGCCUCUCACGGGCACACAUCCAGGAGAAUGCACAUAGAGAGGUUCUGUGGUCUCUGCUGUCGCCUGGUGCUGAAUCCUGAGUGGUUUCCCCACUGAGGACCCUGUGACCCUGUGACCCUUGGCCCCUCCCUUAUUGUGCACACUCAGCACCCCAUCUUCCAAGCCUUUCUUCAUCCCCCACCUUCUUUUCUCUUGCGGUCGCACUAGUGUGGAAUUCUCGGGUGUCAAGG
# Biological target: TDP-43 (Homo sapiens, UniProt Q13148 1-414)
# Sequence (Q13148 whole entry): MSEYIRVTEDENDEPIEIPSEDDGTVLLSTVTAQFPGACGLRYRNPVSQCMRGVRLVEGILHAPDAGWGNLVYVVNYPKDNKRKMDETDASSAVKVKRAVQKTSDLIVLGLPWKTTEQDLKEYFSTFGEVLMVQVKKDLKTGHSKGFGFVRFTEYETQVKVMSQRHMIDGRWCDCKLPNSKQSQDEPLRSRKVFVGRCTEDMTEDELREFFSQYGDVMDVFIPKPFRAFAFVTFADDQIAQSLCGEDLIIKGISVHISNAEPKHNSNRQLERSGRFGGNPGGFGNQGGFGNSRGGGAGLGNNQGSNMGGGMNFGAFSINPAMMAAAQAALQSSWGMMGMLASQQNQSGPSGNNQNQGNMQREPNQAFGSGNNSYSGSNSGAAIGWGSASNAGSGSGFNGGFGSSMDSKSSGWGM
# Assay: RNA Bind-n-Seq with designed 260-mer pool; 25 mM Tris-HCl, 150 mM KCl, 3 mM MgCl2, BSA (printed 500 mg/mL), 20 units/mL SUPERase IN; pH not stated; 500 nM RNA pool, 1 h, 4 C; TDP-43 5, 50, 500 nM; high values mean tight binding
# Settings: protein: recombinant; tags: SBP (GST cleaved off with PreScission; pGEX-GST-SBP)
# In short: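 Streptavidin beads captured recombinant SBP-tagged TDP-43 at 5, 50 or 500 nM, and the beads were incubated for 1 h at 4 °C with 500 nM of an in vitro-transcribed pool of 260-nt 3′ UTR oligos in 25 mM Tris-HCl, 150 mM KCl, 3 mM MgCl2, BSA and SUPERase IN. After washing, bound RNA was eluted with biotin, reverse transcribed, PCR-amplified and sequenced. Binding is reported as R, the mapped-read-normalized abundance of each oligo in the bound sample divided by its abundance in the input. Two independent protein batches served as duplicates.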
row,Binder,binding signal
1,B1,0.63 R (bound/input frequency ratio)
2,B2,0.733 R (bound/input frequency ratio)
3,B3,2.23 R (bound/input frequency ratio)
4,B4,0.696 R (bound/input frequency ratio)
5,B5,0.83 R (bound/input frequency ratio)
6,B6,5.89 R (bound/input frequency ratio)
7,B7,5.11 R (bound/input frequency ratio)
8,B8,5.28 R (bound/input frequency ratio)
9,B9,0.768 R (bound/input frequency ratio)
10,B10,0.0728 R (bound/input frequency ratio)
11,B11,0.0933 R (bound/input frequency ratio)
12,B12,0.559 R (bound/input frequency ratio)
13,B13,1.47 R (bound/input frequency ratio)
